Bioassay records as filed in PubChem.
Compounds with a hit are over-represented: about 18% of the library has one in this group of screens.
IL1B secr inh: inhibitors of inflammasome signaling (IL-1 beta secretion); hit rate 4.7% among 360,000; THP-1 LPS/ATP IL-1B secretion, AlphaLISA, 16 h; hits give low values; activity change, % at 57.5 µM; in the data active = activity change below about -50%; inconclusive = mostly about -30% to -49%
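THP-1 cells pretreated 1 hr with compounds (up to 57.5 uM final), then stimulated with LPS (250 ng/mL final) plus ATP (1.25 mM final); secreted IL-1B measured by AlphaLISA after 16 hr, decreased signal indicating inhibition.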
Gal4-VP16 FLuc: counter-screen for ROR gamma inhibitors: Gal4-VP16 reporter | hit rate 3.5% among 310,000 | AID 2546 | Potency, µM (doses to about 53.6 µM), without a hit: at the highest dose activity, negative = inhibition, actives largely listed as inhibitors | Drosophila S2 Gal4-VP16 UAS-luciferase, luminescence, 20 h;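 note: Gal4-VP16 expression switched on by copper sulfate through the metallothionein promoter; potency is the fitted concentration of half-maximal effect; nearly all actives have a fitted effect of over 50% in size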
DT40 TDP1 no CPT: qHTS for Inhibitors of human tyrosyl-DNA phosphodiesterase 1 (TDP1): qHTS in cells in absence of CPT; DT40 Tdp1-/- hTDP1 cells, no CPT, ATP luminescence, 48 h; Potency, µM (top dose mostly 46.2 µM), without a hit: at the highest dose activity change, negative = growth inhibition, hits mostly inhibitors; hit rate 15% among 420,000; AID 686978, 2013; note: potency is the fitted concentration of half-maximal effect; nearly all actives have a fitted effect of over 55% in size
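DT40 Tdp1-/-;hTDP1 cells, no CPT (DMSO vehicle only), 400 cells/well; compounds pin-transferred; ≥48 hr, 37 °C; CellTiter-Glo 30 min RT dark, luminescence read.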
RORgamma inh: ROR gamma (mouse) transcription inhibition | hit rate 5.4% among 310,000 | AID 2551 | Drosophila S2 Gal4-RORgamma UAS-luciferase reporter, 20 h | Potency, µM (doses to about 53.6 µM), for the others: top-dose activity change, negative = inhibition, hits mostly inhibitors; note: potency is the fitted concentration of half-maximal effect; nearly all actives have a fitted effect of over 60% in size
Target sequence (P51450 whole entry, looked up, the tested form may be a part): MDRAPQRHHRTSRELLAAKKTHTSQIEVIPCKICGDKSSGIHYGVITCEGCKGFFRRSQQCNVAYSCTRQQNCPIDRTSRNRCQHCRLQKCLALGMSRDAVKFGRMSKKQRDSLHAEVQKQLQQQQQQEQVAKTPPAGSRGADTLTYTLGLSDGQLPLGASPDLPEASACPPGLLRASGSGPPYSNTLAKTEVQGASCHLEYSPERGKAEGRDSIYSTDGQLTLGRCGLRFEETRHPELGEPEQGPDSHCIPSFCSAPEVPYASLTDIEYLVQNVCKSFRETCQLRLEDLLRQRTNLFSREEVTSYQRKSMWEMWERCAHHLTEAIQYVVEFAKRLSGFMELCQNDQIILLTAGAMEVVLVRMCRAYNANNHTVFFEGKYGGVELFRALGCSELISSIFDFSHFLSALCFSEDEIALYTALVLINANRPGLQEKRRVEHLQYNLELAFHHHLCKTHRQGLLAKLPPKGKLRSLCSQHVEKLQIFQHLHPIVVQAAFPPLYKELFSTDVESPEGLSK
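In this cell-based reporter format, copper sulfate (700 uM final) drives Gal4–ROR gamma fusion expression from a metallothionein promoter in Drosophila Schneider cells; compounds preincubated 1 hr, reporter read after 20 hr at ambient temperature.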
LDHA block: LDHA (human) enzyme inhibition | hit rate 0.15% among 480,000 | P00338 | activity change, % (values are at about 110 or 230 µM) | purified LDHA, NADH/diaphorase-resazurin fluorescence; hits give low values | AID 1347041; in the data active = activity change below about -30%; inconclusive = mostly about -25% to -30%;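 note: plate controls were DMSO wells for no effect and wells without enzyme for full effect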
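Resorufin fluorescence (ex540/em590), read at 0 and 20 min after diaphorase/resazurin addition, reports the NADH left after a 5 min room-temperature reaction of 2 nM human LDH5 with 0.06 mM NADH and 0.2 mM pyruvate.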
TDP1 cell CPT: DT40-hTDP1 cell growth loss with CPT | chicken DT40 Tdp1-/-;hTDP1 cells + 20 nM CPT, ATP luminescence, 48 h | Potency, µM (titrated, usually from 46.2 µM), without a hit: at the highest dose activity change, negative = growth inhibition, actives largely listed as inhibitors | hit rate 12% among 420,000 | AID 686979; note: potency is the fitted concentration of half-maximal effect; nearly all actives have a fitted effect of over 55% in size
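Chicken DT40 Tdp1-/- cells complemented with human TDP1, 400 cells/well, exposed to compounds plus 20 nM camptothecin for at least 48 h at 37 C; viability read as ATP content by CellTiter-Glo luminescence.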
* hit, by the source's call; [ ] = dose if it differs, or a comment. Unless noted, calls come from the whole dose curve; as a rule, active = well fitted curve in the direction sought with a large enough effect; inconclusive = small, poorly fitted or top-dose-only effect, or another doubt; inactive = no such curve, though single readings can be large; an effect the other way counts as inactive or inconclusive. Unless noted, % is set by controls: 0 for no effect and ±100 for the full control effect.

Screening Clc1ccc(/C=N/Nc2nnc(-c3ncc[nH]3)c3ccccc23)cc1 returned IL1B secr inh 22.0, Gal4-VP16 FLuc 3.16µM*, DT40 TDP1 no CPT 20.6µM*, RORgamma inh 1.26µM*, LDHA block -13.1 and TDP1 cell CPT inconclusive.
CCn1cc2nc(SCC(=O)Nc3cc(OC)ccc3OC)n(Cc3ccc(Cl)cc3)c(=O)c2n1 was read as DT40 TDP1 no CPT 8.2µM*, LDHA block -3.7 and TDP1 cell CPT 11.6µM*.
`O=C(Nc1nc2ccc(Br)cc2s1)c1ccco1` gave IL1B secr inh 11.5, Gal4-VP16 FLuc 0.1%, DT40 TDP1 no CPT -12.8%, RORgamma inh -32.8%, LDHA block -7.4 and TDP1 cell CPT 6.3%.
For Cc1cc(NC(=O)Nc2nnc(N(C)C3CCCCC3)s2)ccc1Br the results were DT40 TDP1 no CPT inconclusive, LDHA block -17.0 and TDP1 cell CPT inconclusive.
`CC(C)=CCCC(C)CCC/C(C)=N/NC(N)=O` (stereo not drawn) gave LDHA block -2.8.
CC(C)CCn1c(=O)n(CC(=O)O)c(=O)c2c3c(sc21)COC(C)(C)C3 was read as LDHA block 5.9.
`CCCn1nc([N+](=O)[O-])c(C(C#N)c2nc3ccccc3o2)c(Cl)c1=O` (stereo not drawn) gave IL1B secr inh -82.0*, Gal4-VP16 FLuc inconclusive, DT40 TDP1 no CPT -24.5%, RORgamma inh -25.9%, LDHA block 0.6 and TDP1 cell CPT inconclusive.
`NC(=O)c1ccc(-n2nnnc2SCc2ccccc2)cc1` gave IL1B secr inh 3.5, Gal4-VP16 FLuc -5.8%, DT40 TDP1 no CPT inconclusive, RORgamma inh -8.8%, LDHA block -2.9 and TDP1 cell CPT -6.9%.
Screening CN(C)/C=C\C(=C/C(=O)C(F)(F)F)Nc1ccccc1Oc1ccccc1 returned IL1B secr inh -98.4*, Gal4-VP16 FLuc -6.0%, DT40 TDP1 no CPT 18.4µM*, RORgamma inh -1.3%, LDHA block -4.7 and TDP1 cell CPT inconclusive.
For CCSc1nc2cc(OC)c(OC)cc2c(=O)n1CCc1ccccc1 the results were IL1B secr inh 12.5, Gal4-VP16 FLuc -7.6%, DT40 TDP1 no CPT 20.6µM*, RORgamma inh -30.3%, LDHA block -11.7 and TDP1 cell CPT 16.4µM*.
`CCN(Cc1ccccc1)C(=O)c1nn(-c2ccccc2)c(=O)c2ccccc12` gave LDHA block -2.9.
COc1ccc(NC(=O)CSc2ncc(-c3ccc(Cl)cc3)[nH]2)cc1OC was read as DT40 TDP1 no CPT 14.6µM*, LDHA block -1.5 and TDP1 cell CPT inconclusive.
For Cc1c(-c2cccc(Cl)c2)nc2ccccc2c1C(=O)NC1CCCCC1C (stereo not drawn) the results were LDHA block 6.8.
Cc1cc(OCC(=O)NCCc2nc3ccccc3[nH]2)cc(C)c1Cl was read as DT40 TDP1 no CPT 11.6µM*, LDHA block -2.7 and TDP1 cell CPT 11.6µM*.
Cc1ccccc1C(=O)Nc1ccc2c(c1)CCC2 was read as LDHA block 4.4.
`CCNc1nc2ccccc2nc1C(C#N)S(=O)(=O)c1ccc(C)c(C)c1` (stereo not drawn) gave LDHA block -8.6.
Screening COC(=O)c1c(NC(=O)c2ccc(S(=O)(=O)N3CCOCC3)cc2)sc2c1CCN(C)C2 returned IL1B secr inh -74.6*, Gal4-VP16 FLuc -12.1%, DT40 TDP1 no CPT inconclusive, RORgamma inh -3.9%, LDHA block -5.0 and TDP1 cell CPT inconclusive.
CCCCNCc1ccc(C)s1 was read as LDHA block -0.7.
Cc1cc(N2CCN(C)CC2)nc2ccc(NC(=S)NCCCN3CCc4ccccc4C3)cc12 was read as IL1B secr inh -91.9*, Gal4-VP16 FLuc -21.4%, DT40 TDP1 no CPT inconclusive, RORgamma inh inconclusive, LDHA block 0.1 and TDP1 cell CPT inconclusive.
Screening CNC(=S)N1CCN(c2ccc(Cl)c(Cl)c2)CC1 returned IL1B secr inh -58.1*, Gal4-VP16 FLuc 1.5%, DT40 TDP1 no CPT 16.4µM*, RORgamma inh 27.1%, LDHA block 0.5 and TDP1 cell CPT 23.1µM*.
For COc1ccc(C2=NC(C(F)(F)F)(C(F)(F)F)N=C(N(C)C)O2)cc1 the results were LDHA block -2.6.
Cc1csc2nc(COc3ccccc3NC(=O)c3ccccc3Cl)cc(=O)n12 was read as DT40 TDP1 no CPT 3.66µM*, LDHA block -6.9 and TDP1 cell CPT 4.61µM*.
`CCOC(=O)C1(CCc2ccccc2)CCN(Cc2ccn[nH]2)CC1` gave IL1B secr inh -17.2, Gal4-VP16 FLuc -7.1%, DT40 TDP1 no CPT inconclusive, RORgamma inh 12.0%, LDHA block -8.4 and TDP1 cell CPT inconclusive.
`CCc1ccc2c(Cn3cc(S(=O)(=O)N(C)C)ccc3=O)cc(=O)oc2c1` gave LDHA block 7.1.
CCCCN1CNC(=S)N(CCc2ccc(OCC)c(OCC)c2)C1 was read as IL1B secr inh 26.9, Gal4-VP16 FLuc 14.1µM*, DT40 TDP1 no CPT inconclusive, RORgamma inh 3.16µM*, LDHA block -7.0 and TDP1 cell CPT inconclusive.
O=C(NCC(c1cccnc1)N1CCc2ccccc21)c1ccccc1Br (stereo not drawn) was read as DT40 TDP1 no CPT inconclusive, LDHA block -0.6 and TDP1 cell CPT inconclusive.
For Cc1cccc(Nc2ncnc3onc(-c4cccc(Cl)c4)c23)c1C the results were IL1B secr inh 17.4, Gal4-VP16 FLuc 2.1%, DT40 TDP1 no CPT 18.4µM*, RORgamma inh -10.2%, LDHA block -4.8 and TDP1 cell CPT 20.6µM*.
Screening COc1cc(/C=C/C(=O)c2ccc(Cl)s2)cc(OC)c1O returned IL1B secr inh -105.0*, Gal4-VP16 FLuc -24.8%, DT40 TDP1 no CPT 29.1µM*, RORgamma inh inconclusive, LDHA block 6.9 and TDP1 cell CPT inconclusive.
